# Experimental data taken from PubChem BioAssay (NCATS).
# Results filed as inconclusive are left out. The source made the active and inactive calls. Unless noted, calls follow the shape of the dose curve; as a rule, active = well fitted curve in the direction sought with a large enough effect; inconclusive = small, poorly fitted or top-dose-only effect, or another doubt; inactive = no such curve, though single readings can be large; an effect the other way counts as inactive or inconclusive.
# How the values were obtained:
# [1] = Counterscreen qHTS for small molecule stabilizers of the endoplasmic reticulum resident proteome: GLuc-NoTag assay (AID 1508627); also: potency is read from the fitted curve at half-maximal effect;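 as to activity change, negative = inhibition: SH-SY5Y cells given compound then 100 nM thapsigargin to empty ER calcium; 0% = thapsigargin alone and -100% = DMSO vehicle control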
# In short: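 Counterscreen line: SH-SY5Y-GLuc-NoTag cells, treated with compound 19 hr before a 4 hr, 100 nM thapsigargin calcium depletion. Secreted Gaussia luciferase in the medium was measured by luminescence after coelenterazine was added (0.07x final), with cells unlysed.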
# [2] = Confirmatory qHTS for small molecule stabilizers of the endoplasmic reticulum resident proteome: Secreted ER Calcium Modulated Protein (SERCaMP) assay (AID 1508628); also: nearly all actives have a fitted effect of over 40% in size; also: potency is read from the fitted curve at half-maximal effect
# In short: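 GLuc-SERCaMP-expressing SH-SY5Y cells, pretreated 16 h with compound, are challenged with thapsigargin to empty ER calcium stores; after 4 h, coelenterazine is added directly to the medium and luminescence is imaged.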
# [3] = Cell Viability qHTS for small molecule stabilizers of the endoplasmic reticulum resident proteome (AID 1508629); conditions: cell viability counter-screen, 100 nM thapsigargin for final 4 h;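 also: compound exposure about 46 h in total before the viability read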; also: potency is read from the fitted curve at half-maximal effect
# [4] = AP1 Signaling Pathway (AID 357; active = well fitted curve in either direction with a large enough effect, not every such curve was filed as active;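 also: ME-180 reporter cells stimulated with EGF at its EC50 level; % is scaled to controls: 0 for no effect and ±100 for the full control effect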); conditions: ME-180 AP-1-bla reporter, EGF-induced, beta-lactamase ratio, 5 h; at 7.69 µM (top of the series) unless noted
# In short: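 First, ME-180 AP-1-bla cells were cultured overnight at 37 °C in low-serum Opti-MEM. Next, titrated compounds with EC50 EGF were incubated 5 hours. Finally, CCF4 was added for 2.5 hours and the 460/530 nm ratio recorded.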
# [5] = molecular target: Cytochrome P450 1A2 (Homo sapiens) (UniProt P05177); test: p450-cyp1a2 (AID 410; calls by dose curve; also: potency is read from the fitted curve at half-maximal effect)
# Chain of Cytochrome P450 1A2 (Homo sapiens) (P05177 whole entry, looked up): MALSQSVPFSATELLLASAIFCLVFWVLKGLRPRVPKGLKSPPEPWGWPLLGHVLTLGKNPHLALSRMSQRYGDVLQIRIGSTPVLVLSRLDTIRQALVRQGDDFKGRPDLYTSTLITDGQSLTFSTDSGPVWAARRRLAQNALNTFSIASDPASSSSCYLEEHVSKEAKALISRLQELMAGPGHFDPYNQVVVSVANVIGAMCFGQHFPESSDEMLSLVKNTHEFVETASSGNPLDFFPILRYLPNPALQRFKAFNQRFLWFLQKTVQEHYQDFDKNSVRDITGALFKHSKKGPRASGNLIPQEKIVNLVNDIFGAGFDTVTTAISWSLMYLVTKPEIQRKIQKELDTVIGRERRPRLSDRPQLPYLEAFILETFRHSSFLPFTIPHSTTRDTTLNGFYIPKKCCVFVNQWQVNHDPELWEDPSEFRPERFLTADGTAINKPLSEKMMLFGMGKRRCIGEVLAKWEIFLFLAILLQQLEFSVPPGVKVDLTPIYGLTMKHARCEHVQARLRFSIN
# In short: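 20nM CYP1A2, 100uM Luciferin-ME (=Km), 100mM KPO4; cpd 10 min RT; +NADPH regen, 60 min RT; stop/detect 20 min; luminescence. Normalized to furafylline 57 uM = full inhibition.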
# [6] = Stat Signaling Pathway (AID 446; active = well fitted curve in either direction with a large enough effect, not every such curve was filed as active;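 also: ME-180 cervical cancer cells given 40 pM IL-6 alongside compound; SIE-controlled beta-lactamase reporter measured as 460/530 nm FRET emission ratio; % is scaled to controls: 0 for no effect and ±100 for the full control effect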); conditions: ME-180 SIE beta-lactamase reporter, IL-6 stimulated, 5 h; at 7.69 µM (top of the series) unless noted
# In short: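 Emission at 460 and 530 nm (excitation 405 nm) reports SIE-controlled beta-lactamase in ME-180 cells. Cells received compound with 40 pM IL-6 for 5 hrs at 37 C; data scaled between 300 pM IL-6 and 125 nM JAK-inhibitor controls.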
# [7] = molecular target: Glucocorticoid receptor (Homo sapiens) (UniProt P04150); test: GR-GFP Redistribution (AID 450;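 active = compounds whose dose series gives a full or clear partial fitted curve of increased nuclear translocation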; also: potency is read from the fitted curve at half-maximal effect); conditions: U2OS GR-GFP nuclear translocation, laser cytometry, 2 h
# Chain of Glucocorticoid receptor (Homo sapiens) (P04150 whole entry, looked up, the tested form may be a part): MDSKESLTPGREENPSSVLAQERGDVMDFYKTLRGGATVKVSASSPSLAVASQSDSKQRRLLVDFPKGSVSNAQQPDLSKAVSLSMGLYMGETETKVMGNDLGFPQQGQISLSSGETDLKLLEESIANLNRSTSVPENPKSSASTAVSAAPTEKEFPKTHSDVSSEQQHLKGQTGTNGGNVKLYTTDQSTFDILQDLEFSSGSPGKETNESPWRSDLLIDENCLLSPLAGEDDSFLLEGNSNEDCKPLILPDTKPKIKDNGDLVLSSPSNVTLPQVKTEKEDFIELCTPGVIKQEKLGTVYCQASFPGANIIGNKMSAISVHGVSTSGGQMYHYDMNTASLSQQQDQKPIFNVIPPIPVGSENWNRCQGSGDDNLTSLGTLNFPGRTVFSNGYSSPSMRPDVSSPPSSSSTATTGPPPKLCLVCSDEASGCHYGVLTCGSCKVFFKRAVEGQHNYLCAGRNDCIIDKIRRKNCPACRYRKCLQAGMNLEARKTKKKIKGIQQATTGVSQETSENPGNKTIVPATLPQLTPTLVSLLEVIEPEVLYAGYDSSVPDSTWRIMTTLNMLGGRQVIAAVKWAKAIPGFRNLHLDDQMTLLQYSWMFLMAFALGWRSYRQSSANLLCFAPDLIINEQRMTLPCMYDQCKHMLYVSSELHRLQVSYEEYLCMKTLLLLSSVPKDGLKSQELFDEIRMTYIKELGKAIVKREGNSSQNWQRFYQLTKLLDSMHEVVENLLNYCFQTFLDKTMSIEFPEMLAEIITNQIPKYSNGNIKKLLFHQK
# [8] = molecular target: Glucocorticoid receptor (Homo sapiens) (UniProt P04150); test: GR-EFC Redistribution (AID 451; calls by dose curve; also: potency is read from the fitted curve at half-maximal effect); conditions: CHO-K1 GR-EFC translocation, beta-gal luminescence, 2 h
# In short: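 Translocation of GR-ED fusion to nuclear EA restores b-gal, read by luminescence after 1 h room-temperature detection. Engineered CHO-K1 biosensor cells, 1,000/well, exposed 2 h at 37 C to titrations up to 46 uM final.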
# [9] = molecular target: Mitogen-activated protein kinase 10 (Mus musculus) (UniProt Q61831); test: JNK3 AlphaScreen Assay (AID 530; active = well fitted curve in either direction with a large enough effect, not every such curve was filed as active;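 also: kinase came from lysate of stimulated human HepG2 cells; signal reports phosphorylation of biotinylated GST-cJun 1-79 at Ser73 with 10 µM ATP; % is scaled to controls: 0 for no effect and ±100 for the full control effect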)
# In short: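 Kinase buffer: 20 mM Tris-HCl pH 7.6, 10 mM MgCl2, 1 mM DTT, 0.1 mM Na3VO4, 0.01% Tween-20; ATP 10 uM. Substrate biotin-GST-cJun(1-79), enzyme from activated HepG2 lysates. Detection by Ser73 phospho-antibody AlphaScreen.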
# [10] = molecular target: Cytochrome P450 3A4 (Homo sapiens) (UniProt P08684); test: qHTS Assay for Inhibitors and Substrates of Cytochrome P450 3A4 (AID 884); also: potency is read from the fitted curve at half-maximal effect; nearly all actives have a fitted effect of over 50% in size
# Chain of Cytochrome P450 3A4 (Homo sapiens) (P08684 whole entry, looked up): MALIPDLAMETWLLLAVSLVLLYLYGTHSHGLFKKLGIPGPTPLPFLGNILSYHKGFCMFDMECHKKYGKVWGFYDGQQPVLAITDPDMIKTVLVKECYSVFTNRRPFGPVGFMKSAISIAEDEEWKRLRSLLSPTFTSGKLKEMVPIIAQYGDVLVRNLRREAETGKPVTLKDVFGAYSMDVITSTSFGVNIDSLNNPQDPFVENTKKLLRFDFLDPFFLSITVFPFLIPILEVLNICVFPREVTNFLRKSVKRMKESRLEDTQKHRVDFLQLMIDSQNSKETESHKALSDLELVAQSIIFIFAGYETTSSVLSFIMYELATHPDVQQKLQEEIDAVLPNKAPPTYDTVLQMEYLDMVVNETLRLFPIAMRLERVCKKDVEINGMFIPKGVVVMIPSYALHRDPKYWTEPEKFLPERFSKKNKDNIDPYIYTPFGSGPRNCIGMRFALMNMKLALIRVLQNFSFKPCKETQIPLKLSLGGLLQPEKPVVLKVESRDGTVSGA
# In short: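 Luminescent readout of luciferin produced by CYP3A4 (20 nM) dealkylation of Luciferin-PPXE, 25 uM (its KM). NADPH-driven reaction ran 60 min at RT after 10 min compound preincubation; data scaled to 57 uM ketoconazole as 100% inhibition.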
# [11] = molecular target: Cytochrome P450 3A4 (Homo sapiens) (UniProt P08684); test: qHTS Assay for Activators of Cytochrome P450 3A4 (AID 885); also: nearly all actives have a fitted effect of over 65% in size
# In short: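 Activators are scored by enhanced luminescence from CYP3A4 conversion of luciferin-PPXE (25uM, equal to KM) to luciferin, after 60 min at RT with an NADPH-regenerating system.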
# [12] = molecular target: Cytochrome P450 2D6 (Homo sapiens) (UniProt P10635); test: qHTS Assay for Inhibitors and Substrates of Cytochrome P450 2D6 (AID 891); also: potency is read from the fitted curve at half-maximal effect; nearly all actives have a fitted effect of over 60% in size
# Chain of Cytochrome P450 2D6 (Homo sapiens) (P10635 whole entry, looked up): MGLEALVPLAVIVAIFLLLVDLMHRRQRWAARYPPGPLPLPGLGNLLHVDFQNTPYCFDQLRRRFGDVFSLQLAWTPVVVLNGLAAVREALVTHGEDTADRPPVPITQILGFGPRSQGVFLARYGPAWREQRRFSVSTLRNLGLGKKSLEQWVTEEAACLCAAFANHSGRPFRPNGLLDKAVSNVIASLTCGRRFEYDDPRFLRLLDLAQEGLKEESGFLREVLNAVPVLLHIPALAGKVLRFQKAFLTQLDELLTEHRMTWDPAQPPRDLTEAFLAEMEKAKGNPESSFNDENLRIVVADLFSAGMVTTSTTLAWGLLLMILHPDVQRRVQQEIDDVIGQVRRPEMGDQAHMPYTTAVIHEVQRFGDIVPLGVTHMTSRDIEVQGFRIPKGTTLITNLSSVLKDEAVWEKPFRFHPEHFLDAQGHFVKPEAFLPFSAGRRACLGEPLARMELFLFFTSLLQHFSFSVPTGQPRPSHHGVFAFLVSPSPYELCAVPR
# In short: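 Luminescent read-out of luciferin formed by 5 nM human CYP2D6 demethylating 30 uM Luciferin-ME EGE (Km level) over 60 min at room temperature after NADPH regeneration addition. Data normalized to full inhibition by 1.43 uM quinidine.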
# [13] = Confirmation and Secondary Assay for Modulators of Hemoglobin Beta Chain Splicing at IVS2 654 locus (AID 910);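 also: HeLa cells stably carrying EGFP split by mutant beta-globin IVS2-654 intron; per-well total GFP intensity by laser scanning cytometry after 2-day treatment; % of control where 0% means no effect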
# In short: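 Readout: per-well total peak green fluorescence (488 nm ex, 500–520 nm em) from objects 5–250 µm, reflecting correct splicing of an EGFP-654 reporter. Compounds were applied for 2 days at 37 °C to overnight-plated HeLa EGFP-654 cells; controls were DMSO and 500 nM IVS2-654 PNA.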
# [14] = Confirmation and Secondary Assay for Modulators of Hemoglobin Beta Chain Splicing at IVS2 705 locus (AID 930);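 also: HeLa cells stably expressing the EGFP-705 splicing reporter; GFP fluorescence per well restored by corrected splicing of the IVS2-705 intron in EGFP; % of control where 0% means no effect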
# In short: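 HeLa IVS2-705 EGFP reporter cells, 500/well, compound 2 d at 37C; correct splicing yields fluorescent EGFP. Control: 500 nM antisense PNA. Read-out: total peak GFP intensity.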
# [15] = qHTS Assay for Lipid Storage Modulators (AID 1519; calls by dose curve); conditions: Drosophila S3 cells, BODIPY lipid droplet/cell ratio, laser cytometry, cells loaded with oleic acid; for activity change, negative = inhibition: at 57.5 µM (top of the series)
# In short: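 Cells seeded at 5,000 per well were treated with compounds over a concentration series and loaded with oleic acid (400 uM, as added). Lipid droplet fluorescence (488 nm excitation, 500-530 nm channel) was read by laser-scanning cytometry and normalized to 20 uM Triacsin C.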
# [16] = molecular target: Ubiquitin carboxyl-terminal hydrolase 1 (Homo sapiens) (UniProt O94782); test: Inhibitors of USP1/UAF1: Pilot qHTS (AID 504865);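 also: rhodamine fluorescence freed from ubiquitin-rhodamine substrate followed over time; top concentration of the series differs between compounds; % is scaled to controls: 0 for no effect and ±100 for the full control effect; nearly all actives have a fitted effect of over 35% in size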
# Chain of Ubiquitin carboxyl-terminal hydrolase 1 (Homo sapiens) (O94782 whole entry, looked up): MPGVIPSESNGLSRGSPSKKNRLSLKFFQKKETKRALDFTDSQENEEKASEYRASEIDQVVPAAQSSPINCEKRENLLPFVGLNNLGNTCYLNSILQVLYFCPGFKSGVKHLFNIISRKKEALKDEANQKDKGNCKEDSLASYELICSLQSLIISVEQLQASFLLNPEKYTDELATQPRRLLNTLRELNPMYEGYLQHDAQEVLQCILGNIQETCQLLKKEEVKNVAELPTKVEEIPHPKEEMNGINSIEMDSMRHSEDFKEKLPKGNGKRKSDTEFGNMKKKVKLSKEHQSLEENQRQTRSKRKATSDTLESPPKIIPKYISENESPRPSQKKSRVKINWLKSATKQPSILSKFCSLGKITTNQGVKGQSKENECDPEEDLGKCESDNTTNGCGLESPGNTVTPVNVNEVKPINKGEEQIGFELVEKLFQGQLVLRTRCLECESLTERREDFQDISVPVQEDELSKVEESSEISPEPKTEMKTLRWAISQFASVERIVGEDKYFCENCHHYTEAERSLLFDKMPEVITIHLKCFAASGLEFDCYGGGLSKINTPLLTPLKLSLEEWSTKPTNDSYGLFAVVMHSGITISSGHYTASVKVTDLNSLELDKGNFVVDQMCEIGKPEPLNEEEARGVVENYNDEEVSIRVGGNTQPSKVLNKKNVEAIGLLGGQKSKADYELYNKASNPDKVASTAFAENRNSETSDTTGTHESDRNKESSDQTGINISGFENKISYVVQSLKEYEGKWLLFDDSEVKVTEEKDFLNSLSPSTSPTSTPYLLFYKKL
# In short: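 Deubiquitinase activity followed as kinetic rhodamine fluorescence release from 150 nM Ub-Rho. 1 nM USP1/UAF1 with compound, after 15 min room-temperature preincubation, in HEPES pH 7.8 buffer containing TCEP, EDTA, BSA and Tween-20.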
# [17] = molecular target: Lysosomal acid glucosylceramidase (Homo sapiens) (UniProt P04062); test: Glucocerebrosidase-p2 (AID 348; in the data active = potency below about 10 µM; also: potency is read from the fitted curve at half-maximal effect); conditions: purified GBA, blue fluorogenic substrate, 40 min
# Chain of Lysosomal acid glucosylceramidase (Homo sapiens) (P04062 whole entry, looked up): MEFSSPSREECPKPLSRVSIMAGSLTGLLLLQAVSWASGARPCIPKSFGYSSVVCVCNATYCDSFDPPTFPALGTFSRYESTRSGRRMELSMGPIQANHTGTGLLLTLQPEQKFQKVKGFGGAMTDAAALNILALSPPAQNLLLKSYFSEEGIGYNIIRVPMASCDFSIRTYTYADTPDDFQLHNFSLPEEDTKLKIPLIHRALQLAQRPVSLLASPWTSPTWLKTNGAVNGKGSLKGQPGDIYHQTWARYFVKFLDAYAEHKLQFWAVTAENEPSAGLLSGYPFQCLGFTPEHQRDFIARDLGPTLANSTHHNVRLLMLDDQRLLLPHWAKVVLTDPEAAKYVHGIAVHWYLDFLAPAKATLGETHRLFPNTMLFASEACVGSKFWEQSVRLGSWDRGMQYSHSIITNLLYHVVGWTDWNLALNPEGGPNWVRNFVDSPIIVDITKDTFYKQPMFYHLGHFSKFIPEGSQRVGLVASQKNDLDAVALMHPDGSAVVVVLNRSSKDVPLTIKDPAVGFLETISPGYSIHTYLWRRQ
# In short: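 Normal human glucocerebrosidase (0.2 nM) with blue fluorogenic substrate (80 uM final) in citrate/phosphate pH 5.9 with 10mM sodium taurocholate, 0.01% tween-20; 40 min RT, NaOH/glycine stop; fluorescence Ex 365/Em 440; AC50 from a titration from 0.6 nM upwards.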
# [18] = qHTS Assay for Identification of Small Molecule Agonists for Hypoxia Response Element Signaling Pathway (AID 914; active = well fitted activation curve with a large enough effect in the signal ratio, with a control signal flat, not every such curve was filed as active; the % refers to the signal ratio; also: potency is read from the fitted curve at half-maximal effect); conditions: ME-180 (cervical carcinoma) HRE-bla reporter, beta-lactamase ratio, CoCl2, 17 h; activation: stronger effect = higher value
# In short: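 HRE-bla ME-180 assay for agonist-like enhancement of an EC50 CoCl2 stimulus: 17 h at 37 degrees Celsius, CCF4 for 2.5 h, ratiometric 460/530 nm signal converted to %Activity and fitted to AC50.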
# [19] = molecular target: Dual specificity protein kinase CLK4 (Homo sapiens) (UniProt Q9HAZ1); test: qHTS Assay for Inhibitors of CDC-like Kinase 4 (Kinase-Glo Assay) (AID 1770); also: % is scaled to controls: 0 for no effect and ±100 for the full control effect; nearly all actives have a fitted effect of over 65% in size
# Chain of Dual specificity protein kinase CLK4 (Homo sapiens) (Q9HAZ1 whole entry, looked up): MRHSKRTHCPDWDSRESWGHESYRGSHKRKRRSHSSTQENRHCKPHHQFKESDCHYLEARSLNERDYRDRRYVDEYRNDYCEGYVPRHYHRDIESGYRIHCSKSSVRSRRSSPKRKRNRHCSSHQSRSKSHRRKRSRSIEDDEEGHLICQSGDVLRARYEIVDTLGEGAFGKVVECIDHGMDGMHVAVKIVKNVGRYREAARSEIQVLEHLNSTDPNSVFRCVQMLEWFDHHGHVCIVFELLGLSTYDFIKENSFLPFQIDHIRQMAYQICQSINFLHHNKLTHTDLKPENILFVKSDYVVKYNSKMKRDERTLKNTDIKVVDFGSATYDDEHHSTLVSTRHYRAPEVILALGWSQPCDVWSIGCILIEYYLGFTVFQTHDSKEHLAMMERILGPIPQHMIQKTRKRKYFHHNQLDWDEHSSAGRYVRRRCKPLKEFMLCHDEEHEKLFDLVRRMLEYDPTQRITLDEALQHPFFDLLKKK
# In short: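 Luminescent ATP-depletion read-out (Kinase-Glo) after 4.5 h room-temperature reaction of Clk4 (25 nM final) with RS peptide (100 uM) and ATP (1 uM), pH 7.5 Tris buffer with MgCl2 and DTT.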
# [20] = molecular target: Dual specificity protein kinase CLK4 (Homo sapiens) (UniProt Q9HAZ1); test: qHTS Assay for Inhibitors of CDC-like Kinase 4 (ADP-Glo Assay) (AID 1771); also: % is scaled to controls: 0 for no effect and ±100 for the full control effect; nearly all actives have a fitted effect of over 70% in size
# In short: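 25 nM Clk4, 100 uM RS peptide, 1 uM ATP (final); 2 mM MgCl2, 0.5 mM EGTA, 2.5 mM DTT, 0.01% Triton X-100; 1 hr RT. ADP-Glo readout: ATP depletion 45 min, conversion/luciferase 30 min, luminescence.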
# [21] = molecular target: Dual specificity protein kinase CLK4 (Homo sapiens) (UniProt Q9HAZ1); test: qHTS Assay for Inhibitors of CDC-like Kinase 4 (ADP-FP Assay) (AID 1795);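 also: recombinant human CLK4 phosphorylating RS repeat peptide at 1 µM ATP; % is scaled to controls: 0 for no effect and ±100 for the full control effect; nearly all actives have a fitted effect of over 60% in size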
# In short: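 Kinase activity was measured as ADP production using Transcreener orange tracer (4 nM) and ADP antibody (1 ug/mL) fluorescence polarization, with ADP calculated from a calibration curve. The 1 h reaction contained 6.25 nM Clk4, 1 uM ATP and 100 uM RS peptide at pH 7.5 with Mg2+.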
# [22] = molecular target: 3',5'-cyclic-AMP phosphodiesterase 4B (Homo sapiens) (UniProt Q07343); test: qHTS Assay for Inhibitors of PDE-IV (AID 607; active = well fitted activation curve with a large enough effect in the main read-out, with a control signal flat, not every such curve was filed as active; also: % of control where 0% means no effect)
# Chain of 3',5'-cyclic-AMP phosphodiesterase 4B (Homo sapiens) (Q07343 whole entry, looked up): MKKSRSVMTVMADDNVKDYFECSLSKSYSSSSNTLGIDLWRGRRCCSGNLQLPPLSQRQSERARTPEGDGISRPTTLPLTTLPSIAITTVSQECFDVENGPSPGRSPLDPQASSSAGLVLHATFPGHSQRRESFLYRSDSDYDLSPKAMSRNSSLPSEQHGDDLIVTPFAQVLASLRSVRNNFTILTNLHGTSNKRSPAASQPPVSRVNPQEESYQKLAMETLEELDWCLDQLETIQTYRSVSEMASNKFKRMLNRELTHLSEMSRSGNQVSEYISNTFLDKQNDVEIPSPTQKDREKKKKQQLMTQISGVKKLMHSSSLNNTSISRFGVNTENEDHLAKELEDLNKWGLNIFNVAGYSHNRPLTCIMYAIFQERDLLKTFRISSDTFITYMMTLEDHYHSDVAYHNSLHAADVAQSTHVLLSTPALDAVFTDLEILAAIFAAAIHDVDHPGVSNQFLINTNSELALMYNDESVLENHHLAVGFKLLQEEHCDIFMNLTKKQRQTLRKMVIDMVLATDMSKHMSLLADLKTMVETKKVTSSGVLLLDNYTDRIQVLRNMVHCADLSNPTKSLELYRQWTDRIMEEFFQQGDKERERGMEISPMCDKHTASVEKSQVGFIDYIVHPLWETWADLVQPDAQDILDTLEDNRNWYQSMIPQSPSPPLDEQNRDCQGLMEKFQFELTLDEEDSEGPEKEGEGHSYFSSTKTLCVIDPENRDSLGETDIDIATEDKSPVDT
# In short: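 The readout is membrane depolarisation from a cAMP-sensing CNG channel, detected with a potential dye at ex 535/em 590. Cells were HEK293-derived (endogenous PDE-IV) at 1000 cells/well, titrated up to 22.9 uM final.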
# [23] = NFAT Signaling Pathway (AID 444; active = well fitted curve in either direction with a large enough effect, not every such curve was filed as active;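 also: carbachol stimulus at about its EC50 of 1 µM final; % is scaled to controls: 0 for no effect and ±100 for the full control effect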); conditions: Jurkat NFAT-bla M1, carbachol, beta-lactamase ratio, 5 h; at 7.69 µM (top of the series) unless noted
# In short: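 Read-out: CCF4 FRET ratio (460 nm/530 nm) after 1 h RT dye loading, used for %activity and AC50 from titration series. Cells: Jurkat NFAT-β-lactamase/M1 line, treated with compound plus 1 uM carbachol for 5 h, 37 °C.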
# [24] = measured here: cell count channel max response
# [25] = measured here: lipid channel max response
compound,measurement,setting,value
CCC(C)C(N)C(=O)NC(CC(N)=O)C(=O)NC(CC(C)C)C(=O)NC(CCCCN)C(=O)NC(C)C(=O)NC(CC(C)C)C(=O)NC(C)C(=O)NC(C)C(=O)NC(CC(C)C)C(=O)NC(C)C(=O)NC(CCCCN)C(=O)NC(CCCCN)C(=O)NC(C(=O)NC(CC(C)C)C(N)=O)C(C)CC (stereo not drawn),Potency,[1],inactive
same,Potency,[2],inactive
same,max response,[3],16.1% (inactive)
COc1ccc(CNc2ncnc3ccc(-c4ccccc4CN(C)C)cc23)c(OC)c1,"activity change, negative = inhibition",[4],7.23% (inactive)
same,Potency,[5],31.6 µM (active)
same,"activity, negative = inhibition",[6],-15.7% (inactive)
same,Potency,[7],> 46 µM (inactive)
same,Potency,[8],> 46 µM (inactive)
same,outcome,[9],inactive
same,Potency,[10],7.94 µM (active)
same,Potency,[11],inactive
same,Potency,[12],1.26 µM (active)
same,outcome,[13],inactive
same,outcome,[14],inactive
same,"activity change, negative = inhibition",[15],3.46% (inactive)
same,max response,[15]; [24],4.91%
same,max response,[15]; [25],8.13%
same,Potency,[16],inactive
same,Potency,[1],inactive
same,Potency,[2],7.94 µM (active)
same,max response,[3],6.24% (inactive)
CC(=O)N[C@H]1C(O[C@@H]2O[C@H](C[C@@H](O)[C@H]3O[C@@H](N4CCC(=O)NC4=O)[C@H](O)[C@@H]3O)[C@H](O)[C@H](O)[C@H]2NC(=O)/C=C/CCCCCCCCCCC(C)C)OC(CO)[C@@H](O)[C@@H]1O (stereo partly drawn),Potency,[1],35.5 µM (active)
same,Potency,[2],0.562 µM (active)
same,Potency,[3],0.398 µM (active)
C1CCC[C@H]2CCCN3CC[C@H](CCCCCC[C@@H]4CCCN5CC[C@H](CC1)OC45)OC23,"activity change, negative = inhibition",[1],16.2% [at 9.46 µM] (inactive)
CN1CCN(c2ncc3nc(-c4ccccc4)c(=O)n(CCc4ccccc4)c3n2)CC1,Potency,[17],> 11.4 µM (inactive)
same,Potency,[7],> 9.22 µM (inactive)
same,Potency,[8],> 46 µM (inactive)
same,outcome,[9],inactive
same,Potency,[18],3.16 µM (active)
same,"activity change, negative = inhibition",[15],-1.95% (inactive)
same,max response,[15]; [24],-2.1%
same,max response,[15]; [25],-5.21%
same,Potency,[19],inactive
same,Potency,[20],inactive
same,Potency,[21],inactive
same,Potency,[16],inactive
same,Potency,[1],inactive
same,Potency,[2],39.8 µM (active)
O=c1c(-c2ccc(F)cc2)nc2cnc(N3CCNCC3)nc2n1-c1ccccc1,Potency,[17],> 11.4 µM (inactive)
same,Potency,[5],10 µM (active)
same,Potency,[8],> 46 µM (inactive)
same,Potency,[22],inactive
same,Potency,[11],inactive
same,"activity change, negative = inhibition",[15],6.93% (inactive)
same,max response,[15]; [24],19.9%
same,max response,[15]; [25],25.6%
same,Potency,[20],inactive
same,Potency,[21],inactive
same,Potency,[16],inactive
same,Potency,[1],inactive
same,Potency,[2],inactive
same,max response,[3],-15.9% (inactive)
O=C(O)/C=C/C(=O)Nc1ccc(OC(F)(F)Cl)cc1,Potency,[1],inactive
same,Potency,[2],inactive
same,max response,[3],5.17% (inactive)
FC(F)(F)c1ccccc1-c1nccc(N2CCNCC2)n1,Potency,[17],> 11.4 µM (inactive)
same,"activity change, negative = inhibition",[4],-4.79% (inactive)
same,Potency,[5],10 µM (active)
same,"activity change, negative = inhibition",[23],-3.28% (inactive)
same,"activity, negative = inhibition",[6],9.61% (inactive)
same,Potency,[7],> 46 µM (inactive)
same,Potency,[8],> 46 µM (inactive)
same,outcome,[9],inactive
same,Potency,[22],inactive
same,"activity change, negative = inhibition",[15],4.7% (inactive)
same,max response,[15]; [24],10.7%
same,max response,[15]; [25],12.2%
same,Potency,[19],inactive
same,Potency,[20],inactive
same,Potency,[16],inactive
same,Potency,[1],inactive
same,Potency,[2],15.8 µM (active)
